Whole data set: some 33,000 sequences, median “E-score (-0.5 to 0.5)” near -0.035, cut for the highest 2% near 0.35. The list comes from a sample in which the highest values are over-represented; it also holds similar and randomly drawn sequences.
What follows are sequences tested against T1, Pdr3 (UniProt P33200) (assay: PBM E-score (8-mer binding enrichment) (E-score (-0.5 to 0.5)); higher = stronger / more preferred TF binding). Settings: protein concentration: 200 nM; construct: GST-full length.
T1 sequence: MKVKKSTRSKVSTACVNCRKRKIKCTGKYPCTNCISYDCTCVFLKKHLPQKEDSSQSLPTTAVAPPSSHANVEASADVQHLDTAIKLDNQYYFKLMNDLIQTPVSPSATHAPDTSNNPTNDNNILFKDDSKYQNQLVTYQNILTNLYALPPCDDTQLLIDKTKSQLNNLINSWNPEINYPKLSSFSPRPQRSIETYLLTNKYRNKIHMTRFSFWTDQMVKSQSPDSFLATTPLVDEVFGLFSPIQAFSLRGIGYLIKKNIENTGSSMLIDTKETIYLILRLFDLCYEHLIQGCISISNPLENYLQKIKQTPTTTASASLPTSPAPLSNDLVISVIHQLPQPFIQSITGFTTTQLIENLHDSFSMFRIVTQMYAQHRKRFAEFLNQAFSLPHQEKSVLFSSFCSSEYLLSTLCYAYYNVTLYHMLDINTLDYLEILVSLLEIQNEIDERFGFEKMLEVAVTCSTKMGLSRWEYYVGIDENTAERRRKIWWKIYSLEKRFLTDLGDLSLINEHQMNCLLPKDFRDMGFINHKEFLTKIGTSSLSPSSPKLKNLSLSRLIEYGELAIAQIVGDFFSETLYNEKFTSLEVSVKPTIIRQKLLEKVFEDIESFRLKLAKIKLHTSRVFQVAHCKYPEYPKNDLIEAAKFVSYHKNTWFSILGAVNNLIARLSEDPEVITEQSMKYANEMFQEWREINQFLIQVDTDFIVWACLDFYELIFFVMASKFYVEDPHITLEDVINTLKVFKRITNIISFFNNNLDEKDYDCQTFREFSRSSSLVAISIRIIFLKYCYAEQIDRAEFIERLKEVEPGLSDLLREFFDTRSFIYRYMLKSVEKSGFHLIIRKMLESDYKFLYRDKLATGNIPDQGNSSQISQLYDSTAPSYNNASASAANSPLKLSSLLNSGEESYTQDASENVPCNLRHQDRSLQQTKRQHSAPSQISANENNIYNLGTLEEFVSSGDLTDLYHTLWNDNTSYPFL
In short: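 Universal all-10-mer Agilent arrays, fresh or stripped once, were converted to double-stranded form by primer extension. GST-tagged yeast transcription factors from PURExpress in vitro transcription/translation, full-length or DNA-binding domain only, were applied at about 100-200 nM and detected with fluorescent anti-GST. After masliner normalisation, the Universal PBM Analysis Suite scored each ungapped eight-base word together with its reverse complement by E-score.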

Sequence	PBM E-score
AATTCCTC	0.0037
CGATTTCA	-0.0484
ATTACCGG	0.243
GAACGGAC	0.259
CGGAAGTC	0.421
CGTTCGAG	-0.0996
CTCGCTCC	0.0762
AGGATCTA	-0.352
ACGCCGAT	-0.0606
CACCCAGC	-0.0529
GCGGAACA	0.474
CGTGTTCA	-0.0434
CGCTTCCG	0.419
CCGGCTTC	0.322
TATTCCAA	-0.091
ACGGACCC	0.344
CTTTCTAC	-0.16
ACAGAGCC	-0.128
CGTCCGAA	0.208
CACTCGCG	0.0224
GATGCGCA	0.0246
ACCGGCGG	0.256
AAACGGAG	0.184
CCCCGACA	0.0765
GGACCGGA	0.382

Sequence	PBM E-score
CTAGGGAG	-0.205
CAGGAGAG	-0.174
ATGGTTCC	0.371
AGGCCATA	-0.0791
CGGAAATA	0.45
GCTTGGTA	-0.168
CCTAGACG	0.012
GGGGAATA	0.121
ACACCGGA	0.357
AGGCCGGA	0.256
GTCCCTGA	-0.23
CTGAGAAA	-0.236
CACTGGTC	-0.078
TAGCGGAA	0.357
ACGGAAGG	0.397
ATGGTCCA	-0.203
TAGGGTGA	0.00768
CGGCGTAA	-0.0269
GATACGGA	0.357
TCGGACGA	0.233
ATGAAGGG	-0.171
AAGGAAAT	0.00091
AGATCCCG	0.4
ATGCGGAA	0.416
GTTCCTGA	-0.0384

Sequence	PBM E-score
GACGGGAA	0.203
AGCCGAGC	0.267
TAACTGTA	-0.323
CACTTACG	0.121
AGACTACT	-0.173
ACTCGGAT	0.256
GCGGAATA	0.398
ACTGAGCG	-0.185
AGCTAAAT	-0.165
CACTTTAG	-0.149
ACCGGAGG	0.281
AGGGTTAT	-0.0536
AGGCGGAG	0.174
GGATTCCC	0.231
CGCACGGA	0.413
AAGAGCCC	-0.00683
CAATAAGA	-0.172
CGCGCGCG	0.372
AATCGGAT	0.317
AACGCGGA	0.358
TACCTAGA	-0.195
GGGGGAGA	-0.00585
ACCTCCGT	0.204
GCCCGGGC	0.427
TACCCGGA	0.381

Sequence	PBM E-score
GAAGGGCC	0.00364
AGGGCCTG	-0.195
GGCGGGCA	0.219
CCGGGAGA	0.369
CGCGCGCA	0.347
AGGAGAAT	-0.00643
GCCGTCAA	-0.048
CGCCTTGC	-0.0202
AATCCGGC	0.302
CTGTCGCC	0.0223
CTCGGATA	0.273
CCACAGCG	-0.0122
CATCGGAC	0.143
TCCGGCAA	0.356
AGGAAGCC	-0.0295
CTCCGCGA	0.258
CAGGACCG	-0.0353
CCCAAGAA	-0.0373
CGACCGAG	0.124
CTAGAACA	0.0618
CCACGGGG	0.335
ATTAGCAG	-0.0762
GAGGAACA	0.147
AGGAAGTA	0.0507
ACGTCCCG	0.279

Sequence	PBM E-score
AGGCGAAC	-0.114
GTGCCGGA	0.369
ATGTTCAG	-0.207
AAGCGAAG	-0.0806
CCCCCTAG	-0.342
ACGAGATC	0.00781
ACATGCGT	-0.265
AACTCCTG	-0.193
ACAACTTC	0.167
CTGGAAGC	-0.322
CCCAAACA	-0.0368
ACTAAACT	-0.121
ACGAGCCG	0.134
ATCCGTGC	0.267
AGGAAGAC	-0.246
CGGCGGAA	0.456
AAATCCGC	0.196
AACGCAAT	0.115
AACTGTAC	-0.229
ACTTACCG	0.233
CTTCAACC	0.00827
CACCGCTC	0.0532
CGCGGGCC	0.379
ATCGCCGG	0.373
CACGCGGG	0.0841

Sequence	PBM E-score
CGGAACAC	0.483
GGCCGGAC	0.216
AGCCGGCG	0.372
ATGGAATG	0.184
CGTTCGGA	0.414
AAATTCCA	0.0847
AAACTCTT	-0.264
ACAACGGT	-0.0457
ATCGTTTG	0.0176
ATTCCGGC	0.448
GCGCCGGA	0.384
GATTCCCC	0.0929
CCGGACAG	0.338
CCTCCGTC	0.15
CAAACCGA	-0.0979
CCCGATCG	0.234
CTGAGTGA	0.179
CGCACCAG	0.133
CAGCGGAG	0.274
TGGCGAAA	-0.0244
AGATCGGA	0.394
CGGATAAC	0.333
ATGTTATC	0.0774
AGTCATGG	-0.234
ATAGACCC	0.154

Sequence	PBM E-score
CACGGAGA	0.372
GGCGCGGA	0.352
CCAATAGG	-0.154
AAATATAT	0.19
AACGGACC	0.303
CGGTTCCC	0.153
AACCCGGG	0.424
ATCCGGAG	0.433
ACGGAAGA	0.373
ACGGAGAG	0.319
ACAACCGC	0.202
AACGCGGC	0.123
GTCAGAAC	-0.132
AGTCGACC	0.0168
CAGGAACG	-0.0257
CCAAGCCA	-0.245
CGCCCGCG	0.314
CCCTGCTA	-0.0619
ACGTTCCG	0.445
AATATTCA	0.0722
GAGATAAA	0.122
GGCTAAAC	-0.135
ATCCCAGA	-0.204
ATCCCGTG	0.396
AATCCGGA	0.455

Sequence	PBM E-score
CGCGGGGA	0.393
AGCGGAAT	0.392
AGAGGCCG	-0.105
CGTATAGA	-0.231
AGGTCTAA	-0.0213
ATTACGGC	0.0318
AGCCATCA	-0.0552
TTGGGAAA	0.0633
GCGGGACC	0.323
TGCGCCAA	0.053
GCCGGCAC	0.392
CACGGATG	0.284
CCCAACCG	0.00518
CAGGAAGG	-0.317
GTACGGAC	0.278
ACCCTCAA	-0.158
AAACATGT	0.00604
GACGTCTC	-0.145
CACCGGGA	0.272
CGGGGATA	0.33
ACGCAAGT	-0.255
CCACCGGG	0.257
GAGCGGGC	0.113
CGGGGTAA	0.267
ACGAATGC	-0.158

Sequence	PBM E-score
GCGGAAAA	0.397
AGCCCGGC	0.264
GACGGATA	0.251
CGAATCCA	0.0811
AACCTAGA	0.11
ACGGCCTA	0.131
GTGCGGGA	0.252
ATTTCCCC	0.0635
AAGACCAA	-0.0835
GCGCACGA	0.0416
CCCCACGA	-0.0538
ACTCTATG	0.0265
GGGAAACC	0.149
GTAGTGAC	0.0971
CCCCGCAG	0.225
AAGGATAC	-0.00551
AGAAGCCG	0.213
AACTGGCA	-0.0302
ATCTGATA	-0.18
AGAGTAGC	-0.228
CGCCGGGA	0.382
CCCCGGGG	0.412
ACGGGAAA	0.277
ACCTGGCC	0.162
CAGGGGGA	-0.286

Sequence	PBM E-score
AGCACGAG	0.0609
CCAACGGG	0.213
ACTTCCCG	0.291
CATACGGA	0.359
ATTCGGAA	0.415
ATGACCCA	-0.0734
ATAAGAGG	0.0703
CCGAGCAC	0.122
CCGGAGAC	0.37
GCTATTCA	0.0956
GCGGAGAC	0.336
CCCCGGGA	0.417
CATTCTCC	-0.105
CGCATCAC	-0.0776
CCGGTCCG	0.414
GGGCGGGA	0.35
GGCACTAA	0.156
AGGAATAC	-0.2
GGTCCGCA	0.28
CTCCGGGA	0.399
ATGGATCA	-0.0186
ATAGAAAG	-0.0611
CGTGATTA	0.0343
TAAGCCCA	-0.113
GTCAAAGA	-0.212

Sequence	PBM E-score
CGGCCGAC	0.315
GTGGGAAC	-0.0738
CTCCGGTC	0.328
CTGGGATA	0.0272
ACTCTGCA	-0.125
ACCCGGCT	0.24
AGGCTTTC	-0.203
CGCGGTCA	0.307
CCGGCCCG	0.375
CGAAGGTA	0.0358
ATTCCTGC	0.221
GCGGCGCC	0.353
ATTTTCCG	0.432
ATCCGGTC	0.215
ATCGGACG	0.209
CAAAAACC	0.0333
CTATTGAC	-0.153
GCGTGGAA	0.0102
AGTGTCGA	0.0406
ACCCCGGG	0.376
GCGCCGAA	0.241
ACTCCGCC	0.343
CGTCGACC	0.0668
AGGTCCGA	0.305
CGGGCGGC	0.291

Sequence	PBM E-score
CTTCGGTA	-0.0957
ACCAAATA	0.0784
AGTTCCCC	0.0744
TCTCGTAA	-0.0824
CGAGCGCG	0.273
ATCGCGGA	0.282
AGGCAGCC	0.0506
CGGAGCGA	0.378
CCCGGGAA	0.443
AGGAGTGC	-0.0635
ACGGAAGC	0.427
CTCGCGCA	-0.029
AAGCCGGG	0.262
GATCTACC	0.00285
ACGCGGCG	0.209
CATTCCAC	0.0732
ACGGAGCG	0.337
CGGACGGC	0.244
CAGCCCGC	0.00736
ACCGGGAA	0.309
CTCGGTCA	0.00197
CATAACGC	-0.102
CCGGAAAC	0.447
ATGGAACG	0.0401
CCATACCC	0.0565

Sequence	PBM E-score
AAGCTGTC	-0.208
CCGGACCC	0.379
ACCGCCCG	0.227
CAGCTCTA	-0.128
GACGCTAA	-0.213
CATCCCCC	0.0287
ACATTCCG	0.439
AACGGGAC	0.217
ATACGGAT	0.241
CGGTCCGA	0.378
AGTGTTCG	-0.0373
AGGGAACT	0.0568
TCACCGGA	0.329
AGATCGTA	-0.304
CCGGGTCC	0.365
ATCCCAGG	0.113
AGCCAGCT	-0.164
GACGCGGC	0.0937
AATCCGTG	0.237
AACGGACT	0.0833
CTTGGAGC	-0.207
CCCCGGAA	0.421
CTCTCGGA	0.358
GCGGGGCA	0.129
AACGAACT	-0.245

Sequence	PBM E-score
AATCTGCT	-0.15
AGTTCCTA	0.0135
GATTCCCA	0.0551
GCCCCAGC	0.0198
GATCGGAA	0.424
GACCAATA	-0.0553
GCACCGGC	0.146
CTCAAACC	-0.0558
ATCCGGAT	0.465
GACCCCGA	0.109
AGCAAGTA	-0.149
AATGCCGA	0.219
CCCAGGGG	-0.115
AGCGGTAC	-0.0325
AAGCCGGA	0.392
GGCGGGAA	0.198
AATCCTAG	-0.108
CCCGGCGG	0.382
AGCAACCT	-0.0661
